Of roughly 7,900 targets only a part is listed; those with a hit were picked by preference. About 0.6% of all pairs of compound and target were hits.
Key:
Experiment in all cases: log2 fold change, soluble protein after heating vs DMSO (PISA); higher = thermal stabilisation; K562 cells, 10 uM, 30 min; active = over 0.2 and 3.5 SD of the protein, either way, in both replicates (recomputed)
[1] = compound: C1=CC=C(C=C1)[C@H](COC2=CC3=C(C=C2)NC(=O)N3)NC(=O)C4=CC=CN(C4=O)CC5=CC(=C(C=C5)F)F
In short: (§1)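 K562 cells at 2×10^6 cells/mL were treated for 30 min with 10 μM compound, and aliquots were heated for 3 min over 48°C-58°C before pooling. Extraction used PBS with 0.5% NP-40 at 4°C, and soluble protein was the supernatant after 21,000xg for 90 min, measured by TMTpro 16plex LC-MS/MS with channel sums equalised. Thermal stability values, relative to control samples and from duplicates, are log2 fold changes.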

[2] = compound: CC1=C(SC2=C1C(=N[C@H](C3=NN=C(N32)C)CC(=O)N)C4=CC=C(C=C4)Cl)C
In short: as §1

[3] = compound: CC1=C2C(=CC=C1)N=C(N(C2=O)C3=CC=CC=C3C)CN4C=NC5=C(N=CN=C54)N
In short: as §1

[4] = compound: Cc1sc2c(c1C)C(c1ccc(Cl)cc1)=N[C@@H](CC(=O)OC(C)(C)C)c1nnc(C)n1-2
In short: as §1

[5] = compound: c1ccc([C@@H]2C[C@H]2NC2CCNCC2)cc1
In short: as §1

Measured: log2 fold change

STARD9 (UniProt Q9P2P6)
inactive: [1] -0.073 | [2] 0.147 | [3] -0.072 | [4] 0.042 | [5] -0.087

TAX1BP1 (UniProt Q86VP1)
Sequence of UniProt Q86VP1 (Q86VP1 whole entry, looked up): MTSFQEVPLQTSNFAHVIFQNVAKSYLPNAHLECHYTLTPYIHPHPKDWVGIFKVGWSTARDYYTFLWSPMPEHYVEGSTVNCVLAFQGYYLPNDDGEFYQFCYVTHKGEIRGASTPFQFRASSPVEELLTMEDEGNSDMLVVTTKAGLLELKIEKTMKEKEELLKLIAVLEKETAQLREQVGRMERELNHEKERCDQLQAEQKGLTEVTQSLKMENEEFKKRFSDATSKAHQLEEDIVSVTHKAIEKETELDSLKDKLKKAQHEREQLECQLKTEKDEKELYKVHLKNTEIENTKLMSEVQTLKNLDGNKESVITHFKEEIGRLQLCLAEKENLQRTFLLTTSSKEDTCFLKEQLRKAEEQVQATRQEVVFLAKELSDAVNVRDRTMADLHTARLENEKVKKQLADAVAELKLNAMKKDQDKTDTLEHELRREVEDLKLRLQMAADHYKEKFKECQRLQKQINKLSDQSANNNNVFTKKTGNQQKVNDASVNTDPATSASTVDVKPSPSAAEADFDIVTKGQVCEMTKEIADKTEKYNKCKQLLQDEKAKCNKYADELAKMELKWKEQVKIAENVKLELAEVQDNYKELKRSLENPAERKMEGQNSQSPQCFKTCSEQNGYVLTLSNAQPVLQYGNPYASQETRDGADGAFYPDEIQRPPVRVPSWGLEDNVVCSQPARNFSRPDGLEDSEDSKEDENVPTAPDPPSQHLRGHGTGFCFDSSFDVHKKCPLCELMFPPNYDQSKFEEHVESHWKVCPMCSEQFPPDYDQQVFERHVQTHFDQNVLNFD
inactive: [1] -0.008 | [2] 0.09 | [3] 0.042 | [4] 0.029 | [5] -0.007

STX7 (UniProt O15400)
Sequence of UniProt O15400 (O15400 whole entry, looked up): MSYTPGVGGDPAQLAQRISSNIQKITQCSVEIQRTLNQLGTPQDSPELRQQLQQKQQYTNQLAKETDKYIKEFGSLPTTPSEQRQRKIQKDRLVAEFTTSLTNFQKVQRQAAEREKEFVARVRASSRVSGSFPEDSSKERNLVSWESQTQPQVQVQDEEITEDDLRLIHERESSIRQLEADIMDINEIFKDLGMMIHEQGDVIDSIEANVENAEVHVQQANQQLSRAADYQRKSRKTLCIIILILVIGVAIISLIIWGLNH
inactive: [1] 0.023 | [2] 0.01 | [3] 0.027 | [4] -0.011 | [5] -0.011

SMAP2 (UniProt Q8WU79)
Sequence of UniProt Q8WU79 (Q8WU79 whole entry, looked up): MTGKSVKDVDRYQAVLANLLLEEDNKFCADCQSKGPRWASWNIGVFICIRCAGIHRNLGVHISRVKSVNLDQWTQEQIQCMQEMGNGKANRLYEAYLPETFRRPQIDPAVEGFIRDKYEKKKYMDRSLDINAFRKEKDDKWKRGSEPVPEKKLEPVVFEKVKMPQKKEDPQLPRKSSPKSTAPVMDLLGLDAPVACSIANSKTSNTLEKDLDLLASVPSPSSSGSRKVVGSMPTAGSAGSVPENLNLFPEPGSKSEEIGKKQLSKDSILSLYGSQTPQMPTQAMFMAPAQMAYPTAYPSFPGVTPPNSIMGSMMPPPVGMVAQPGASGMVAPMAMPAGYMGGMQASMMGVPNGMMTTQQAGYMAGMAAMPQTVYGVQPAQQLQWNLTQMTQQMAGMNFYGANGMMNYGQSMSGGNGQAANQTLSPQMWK
inactive: [1] -0.041 | [2] 0.013 | [3] 0.086 | [4] 0.001 | [5] 0.011

SYK (UniProt P43405)
inactive: [1] 0.21 | [2] -0.221 | [3] -0.041 | [4] 0.132 | [5] -0.105

SNRPD3 (UniProt P62318)
Sequence of UniProt P62318 (P62318 whole entry, looked up): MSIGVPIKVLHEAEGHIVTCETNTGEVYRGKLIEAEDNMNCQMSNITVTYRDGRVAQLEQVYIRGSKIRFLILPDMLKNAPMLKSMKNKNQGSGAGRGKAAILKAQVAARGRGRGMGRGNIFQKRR
inactive: [1] 0.035 | [2] -0.029 | [3] 0 | [4] 0.106 | [5] 0.036

SRSF11 (UniProt Q05519)
Sequence of UniProt Q05519 (Q05519 whole entry, looked up): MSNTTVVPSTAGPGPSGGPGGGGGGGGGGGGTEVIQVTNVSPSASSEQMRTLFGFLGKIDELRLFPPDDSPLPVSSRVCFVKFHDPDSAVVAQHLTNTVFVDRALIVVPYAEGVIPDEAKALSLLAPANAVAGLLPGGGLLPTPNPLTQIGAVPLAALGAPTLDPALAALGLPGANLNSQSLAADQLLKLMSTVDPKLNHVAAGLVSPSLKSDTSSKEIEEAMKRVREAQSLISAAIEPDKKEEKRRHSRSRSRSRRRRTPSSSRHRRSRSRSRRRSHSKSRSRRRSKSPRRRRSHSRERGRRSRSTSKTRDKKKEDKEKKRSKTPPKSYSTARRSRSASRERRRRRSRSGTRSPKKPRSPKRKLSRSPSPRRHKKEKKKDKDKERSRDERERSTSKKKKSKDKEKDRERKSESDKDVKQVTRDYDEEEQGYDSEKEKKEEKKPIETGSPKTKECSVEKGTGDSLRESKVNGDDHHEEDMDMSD
inactive: [1] 0.008 | [2] 0.037 | [3] 0.044 | [4] -0.082 | [5] -0.028

SPINDOC (UniProt Q9BUA3)
Sequence of UniProt Q9BUA3 (Q9BUA3 whole entry, looked up): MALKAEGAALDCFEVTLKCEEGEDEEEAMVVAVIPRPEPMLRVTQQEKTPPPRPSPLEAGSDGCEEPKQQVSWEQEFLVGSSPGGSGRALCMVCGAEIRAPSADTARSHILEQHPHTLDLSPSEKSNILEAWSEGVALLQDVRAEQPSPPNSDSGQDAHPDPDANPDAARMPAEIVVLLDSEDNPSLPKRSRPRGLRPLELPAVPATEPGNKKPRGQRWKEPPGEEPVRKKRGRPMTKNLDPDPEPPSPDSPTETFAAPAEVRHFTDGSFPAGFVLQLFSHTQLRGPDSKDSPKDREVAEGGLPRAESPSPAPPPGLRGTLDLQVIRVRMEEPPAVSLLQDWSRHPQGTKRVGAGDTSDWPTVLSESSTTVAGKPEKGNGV
inactive: [1] 0.03 | [2] 0.02 | [3] -0.066 | [4] 0.145 | [5] 0.041

SULT1A1 (UniProt P50225)
Sequence of UniProt P50225 (P50225 whole entry, looked up): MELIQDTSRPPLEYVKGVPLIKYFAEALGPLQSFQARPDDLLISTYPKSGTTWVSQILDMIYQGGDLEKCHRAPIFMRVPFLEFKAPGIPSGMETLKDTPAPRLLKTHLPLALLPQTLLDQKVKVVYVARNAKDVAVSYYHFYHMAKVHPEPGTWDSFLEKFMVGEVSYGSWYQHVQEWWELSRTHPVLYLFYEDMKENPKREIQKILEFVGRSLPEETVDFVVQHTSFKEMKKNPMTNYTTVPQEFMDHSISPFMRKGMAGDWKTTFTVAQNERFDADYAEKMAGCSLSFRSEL
inactive: [1] -0.083 | [2] 0.064 | [3] -0.021 | [4] -0.06 | [5] -0.066

Reference: the supplement of paper PMC10849652
